# Test results: the supplement of paper PMC9135407
# Structures can show the parent of a compound that is named as a salt. Hit rate of the full screen: of about 5,800 compounds, about 620 (11%) showed activity. Shown is part of a subset that was picked to be rich in actives. Values without a mark were called inactive.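 Rule for the calls: active = score above a cut-off or among the top three wells of a plate; in these data no inactive exceeds 0.85.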
# System: primary human hepatic stellate cells (donor 1)
# Assay: scaled lipid accumulation score (0 = DMSO-like, 1 = nortriptyline-like); higher = stronger HSC inactivation (lipid re-accumulation), active = hit call of the paper
# Conditions: 48 h
# [1] = library stock concentration: 3.33 mM
# [2] = library stock concentration: 10 mM
# [3] = library stock concentration: 1 mM
compound,measurement,setting,value
C[C@H]1c2cccc(O)c2C(O)=C2C(=O)[C@]3(O)C(O)=C(C(N)=O)C(=O)[C@@H](N(C)C)[C@@H]3[C@@H](O)[C@@H]21 [Doxycycline Hyclate],scaled lipid accumulation score,[1],≤ 0
same,scaled lipid accumulation score,[2],≤ -0.001
CC(C)OC(=O)CCC/C=C\C[C@@H]1[C@@H](/C=C/[C@@H](O)CCc2ccccc2)[C@H](O)C[C@@H]1O [17-phenyl trinor Prostaglandin F2.alpha. isopropyl ester],scaled lipid accumulation score,[3],≤ 0
CC(C)Nc1ncccn1,scaled lipid accumulation score,[2],≤ 0
C(=C\c1ccccc1)/CN1CCN(C(c2ccccc2)c2ccccc2)CC1 [Cinnarazine],scaled lipid accumulation score,library stock concentration: 5.4 mM,0.328
same,scaled lipid accumulation score,[2],0.423
COc1ccc(-c2cc(C(F)F)nn2-c2ccc(S(N)(=O)=O)cc2)cc1F [Deracoxib],scaled lipid accumulation score,library stock concentration: 5 mM,≤ 0
CCCCC/C=C\C/C=C\C/C=C\CCCCC(=O)OC [.gamma.-Linolenic Acid methyl ester],scaled lipid accumulation score,[3],≤ 0
O=C(O)CCCCCC[C@@H]1[C@@H](CC[C@@H](O)CCc2cccc(C(F)(F)F)c2)[C@H](O)C[C@@H]1O,scaled lipid accumulation score,[3],≤ 0
"CCCCC(C)(C)[C@H](O)/C=C/[C@H]1[C@H](O)CC(=O)[C@@H]1CC(=O)CCCCC(=O)O [16,16-dimethyl-6-keto Prostaglandin E1]",scaled lipid accumulation score,[3],≤ 0
CC[C@]1(O)C[C@H]2CN(CCc3c([nH]c4ccccc34)[C@@](C(=O)OC)(c3cc4c(cc3OC)N(C=O)[C@H]3[C@@](O)(C(=O)OC)[C@H](OC(C)=O)[C@]5(CC)C=CCN6CC[C@]43[C@@H]65)C2)C1 [Vincristine],scaled lipid accumulation score,[1],0.004
same,scaled lipid accumulation score,[2],0.512
CCC1(O)CC2CN(CCc3c([nH]c4ccccc34)[C@@](C(=O)OC)(c3cc4c(cc3OC)N(C=O)C3[C@]45CCN4CC=C[C@@](CC)([C@@H](OC(C)=O)[C@]3(O)C(=O)OC)[C@H]45)C2)C1.O=S(=O)(O)O (stereo partly specified) [Vincristine sulfate],scaled lipid accumulation score,[2],0.897 (active)
CC[C@]1(O)C[C@H]2CN(CCc3c([nH]c4ccccc34)[C@@](C(=O)OC)(c3cc4c(cc3OC)N(C=O)[C@H]3[C@@](O)(C(=O)OC)[C@H](OC(C)=O)[C@]5(CC)C=CCN6CC[C@]43[C@@H]65)C2)C1.O=S(=O)(O)O [Vincristine sulfate],scaled lipid accumulation score,[2],1.36 (active)
CC[C@]1(O)C[C@@H]2CN(CCc3c([nH]c4ccccc34)[C@@](C(=O)OC)(c3cc4c(cc3OC)N(C=O)[C@H]3[C@@](O)(C(=O)OC)[C@H](OC(C)=O)[C@]5(CC)C=CCN6CC[C@]43[C@@H]65)C2)C1.O=S(=O)(O)O,scaled lipid accumulation score,[2],1.47 (active)
"Cn1nc2c3c(cccc31)C(=O)c1ccccc1-2 [JNK Inhibitor, Negative Control]",scaled lipid accumulation score,[1],≤ 0
Cc1ccc2nc(NC(=O)CSc3nc4c(c(=O)n3-c3ccccc3)SCC4)sc2c1,scaled lipid accumulation score,[1],≤ 0
same,scaled lipid accumulation score,[2],0.76
COc1ccc(CNc2nc(N(CCO)CCO)nc3c2ncn3C(C)C)cc1 [Cdk2 Inhibitor III],scaled lipid accumulation score,[1],0.067
CCCCCCCC/C=C\CCCCCCCCCCCCCC(=O)NCCS(=O)(=O)O [N-Nervonoyl Taurine],scaled lipid accumulation score,[3],0.028
CCCCC[C@H](O)/C=C/[C@H]1CC[C@@H](O)[C@@H]1CCCCCCC(=O)O [11-deoxy Prostaglandin F1.beta.],scaled lipid accumulation score,[3],≤ 0
CCCCCCCCCC(=O)CC(=O)N[C@H]1CCOC1=O [N-3-oxo-dodecanoyl-L-Homoserine lactone],scaled lipid accumulation score,[3],0.017
COc1cc2c(cc1OC)-c1cc3nc4ccccc4nc3n1C(C)(C)C2,scaled lipid accumulation score,[2],0.923 (active)
COc1cc2ncc(-c3ccccc3)nc2cc1OC,scaled lipid accumulation score,[1],≤ 0
same,scaled lipid accumulation score,library stock concentration: 18.8 mM,0.096
COc1cc2ncc(-c3ccccc3)nc2cc1OC [Tyrphostin AG 1296],scaled lipid accumulation score,[1],≤ -0.009
same,scaled lipid accumulation score,[2],≤ 0
CN(CCO)CC(O)Cn1cnc2c1c(=O)n(C)c(=O)n2C (stereo unspecified),scaled lipid accumulation score,[2],≤ 0
c1([C@]2(C(=O)OC)c3c(c4c(cccc4)[nH]3)CN(CC5C2)CC(CC)=C5)cc6c(N(C)[C@]7([H])[C@]6(CC8)[C@]([H])(N89)[C@@](CC)(C=CC9)[C@@H](OC(=O)C)[C@]7(O)C(=O)OC)cc1OC.C(=O)(O)[C@H](O)[C@@H](O)C(=O)O.C(=O)(O)[C@H](O) (stereo partly specified) [Vinorelbine Tartrate],scaled lipid accumulation score,[1],1.26 (active)
same,scaled lipid accumulation score,[2],0.863 (active)
CCC1=C[C@@H]2CN(C1)Cc1c([nH]c3ccccc13)[C@@](C(=O)OC)(c1cc3c(cc1OC)N(C)[C@H]1[C@@](O)(C(=O)OC)[C@H](OC(C)=O)[C@]4(CC)C=CCN5CC[C@]31[C@@H]54)C2 [Vinorelbine],scaled lipid accumulation score,library stock concentration: 2.6 mM,0.75
CCC1=C[C@H]2CN(C1)Cc1c([nH]c3ccccc13)[C@@](C(=O)OC)(c1cc3c(cc1OC)N(C)[C@H]1[C@@](O)(C(=O)OC)[C@H](OC(C)=O)[C@]4(CC)C=CCN5CC[C@]31[C@@H]54)C2.O=C(O)C(O)C(O)C(=O)O,scaled lipid accumulation score,[2],1.52 (active)
COc1ccc2c(c1)c(CC(=O)O)c(C)n2Cc1ccc(Cl)cc1 [1-(4-Chlorobenzyl)-5-methoxy-2-methylindole-3-acetic acid],scaled lipid accumulation score,[2],0.078
NS(=O)(=O)C#Cc1ccccc1 [Pifithrin->m],scaled lipid accumulation score,[2],1.46 (active)
Nc1ccccc1S(N)(=O)=O [2-Aminobenzenesulfonamide],scaled lipid accumulation score,,≤ 0
Cc1cccc(C#Cc2ccccc2)n1 [6-Methyl-2-(phenylethynyl)pyridine hydrochloride],scaled lipid accumulation score,[2],≤ -0.034
Cc1cccc(C#Cc2ccccc2)n1 [MPEP hydrochloride],scaled lipid accumulation score,[2],0.053
NS(=O)(=O)C#Cc1ccccc1 [Pifithrin-mu],scaled lipid accumulation score,[2],1.02 (active)
Cc1cccc(C#Cc2ccccc2)n1,scaled lipid accumulation score,[1],≤ 0
same,scaled lipid accumulation score,[2],0.052
FC(F)(F)c1ccc(/C=C\c2cc(Cl)cc(Cl)c2)cc1,scaled lipid accumulation score,[3],≤ 0
